# Screening data deposited in PubChem BioAssay by National Center for Advancing Translational Sciences (NCATS).
# Pf growth 48h: P. falciparum growth inhibition at 48 hours (one generation) | P. falciparum luciferase growth in erythrocytes, 48 h | Potency, µM (series often up to 28.7 µM), actives largely listed as inhibitors | actives 5.9% (n = 310,000) | AID 504832
#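 Luciferase-expressing parasites in RBCs, 2% Hct / 0.1% parasitemia final; RPMI 1640 + 0.5% Albumax; 37 C, 5% CO2, one generation; luminescence read-out, lower signal = inhibition.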
# NS1 inh: blocks influenza NS1 protein function; Potency, µM (doses to about 46.1 µM); actives 0.4% (n = 270,000); calls by dose curve; also: actives are rising curves; nearly all actives have a fitted effect of over 50% in size
#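 Read-out: OD600 growth recovery of NS1-expressing budding yeast. Cells grown overnight at 30C in -URA glucose medium, washed, resuspended and diluted 1:100 in 2% galactose assay medium, pH 6.0. Same strain lacking NS1 served as positive control.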
# SARS PLP yeast: inhibitors of SARS-CoV papain-like protease in yeast; S. cerevisiae expressing SARS-CoV PLpro, growth rescue; Potency, µM (titrated, usually from 32.9 µM), actives largely listed as activators; actives 0.19% (n = 330,000); AID 485353; calls by dose curve; also: nearly all actives have a fitted effect of over 55% in size
# AMA1 RON2 block: disrupts binding of P. falciparum AMA1 to RON2. Potency, µM (highest dose often 58.2 µM), hits mostly inhibitors. AlphaScreen AMA1-biotinylated RON2 peptide binding. actives 0.2% (n = 360,000); also: nearly all actives have a fitted effect of over 45% in size
#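 AMA1 (3D7) with his tag at 25 nM final met compounds first, then biotinylated RON2 peptide at 25 nM; detection used donor plus acceptor beads, 10 µg/mL apiece, read by AlphaScreen after 30 min at room temperature.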
# Pf growth 96h: P. falciparum growth inhibition at 96 hour, primary screen for plastid delayed-death inhibitors; P. falciparum luciferase reporter growth, 96 h; Potency, µM (highest dose often 28.7 µM), usual class: inhibitors; actives 6.9% (n = 320,000); AID 504834
#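 Compounds incubated with erythrocytes infected by luciferase-expressing P. falciparum (2% hematocrit, 0.05% parasitemia final) for 96 hours, 37 C in 5% CO2. Growth inhibition scored as decreased luciferase luminescence.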
# HCV inhibitor: HCV inhibition | Potency, µM (doses to about 41.8 µM), actives largely listed as inhibitors | AID 651820 | Huh7.5.1 HCVcc-Cre infection, luciferase reporter, 44 h | actives 3.4% (n = 340,000)
#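 Seed cells (1,000/well) for 4 h; treat with compound and infect with HCVcc-Cre, moi about 0.5. Incubate 44 h, then detect luciferase activity.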
# Hits are given with their value; 0 = inactive; ? = inconclusive; - = not tested or not shown; [ ] = remark or other dose. Compounds with a hit are over-represented: about 12% of the library has one in this group of screens. Unless noted, calls follow the shape of the dose curve; as a rule, active = well fitted curve in the direction sought with a large enough effect; inconclusive = small, poorly fitted or top-dose-only effect, or another doubt; inactive = no such curve, though single readings can be large; an effect the other way counts as inactive or inconclusive.
SMILES,Pf growth 48h,NS1 inh,SARS PLP yeast,AMA1 RON2 block,Pf growth 96h,HCV inhibitor
COc1ccc(CCNC(=O)C(=O)NCC2OCCN2S(=O)(=O)c2ccc(Cl)cc2)cc1 (centres undefined),0,0,0,0,0,11µM
CCOC(=O)C1CCN(C2=C(NS(=O)(=O)c3ccc(Cl)cc3)C(=O)c3ccccc3C2=O)CC1,?,0,0,12.6µM,?,0
C[C@]12c3[nH]c4ccccc4c3CCN1C(=O)C(CC(=O)NCC13CC4CC(CC(C4)C1)C3)C[C@@H]2C(=O)N1CCCCC1 (some centres undefined),-,-,0,0,-,0
CN(C)c1nc2c(Br)c(Br)c(Br)c(Br)c2[nH]1,-,0,-,-,-,-
O=C(CNC(=O)c1ccc(N2CCCC2=O)cc1)Nc1ccc(F)c(F)c1F,-,-,0,0,-,0
COc1ccc(Nc2c(-c3ccco3)nc3cccc(C)n23)cc1,0,-,0,0,2.62µM,0
NNC(=O)C1CC1c1ccccc1 (centres undefined),0,0,0,0,9.3µM,0
Cc1ccc(C(NC(=O)NC(C)c2ccccc2)C(Cl)(Cl)Cl)cc1F (centres undefined),4.1µM,0,0,0,?,10µM
CN1CCC(OC(=O)c2ccccc2Cl)CC1,0,0,0,?,0,0
CCN(CC)CCn1c(=S)[nH]c2cc3c(cc2c1=O)OCO3,0,?,0,0,10.4µM,0
CCOC(=O)N1CCN(C(=O)C(CC(C)C)NS(=O)(=O)c2ccc3c(c2)oc(=O)n3C)CC1 (centres undefined),-,0,0,0,10µM,0
C=C1C(=O)OC2CC1C(O)CC(C)=CCCC(C)=CC(O)CC2C (centres undefined),-,-,-,0,-,7.1µM
Clc1ccc(CCNc2ncnc3nc[nH]c23)cc1,0,0,0,0,?,10µM
COc1ccc(C(=O)c2coc3ccc(O)c(CN4CCCC4)c23)cc1,-,0,0,0,?,0
Cc1cc(Cc2cc(C)cc(C(C)(C)C)c2O)c(O)c(Cc2cc(C)cc(C(C)(C)C)c2O)c1,-,0,-,-,-,-
CC(C)[C@H](NC(=O)N1CC(=O)Nc2ccccc21)C(=O)N1CCC[C@@H]1C(=O)O,0,0,0,0,0,0
CCC(C)NCCOCCOc1ccc(Cl)c(C)c1C (centres undefined),?,0,0,0[2.32 µM],0,10µM
CCCCCCCC/C=C\CCCCCCCC(=O)NCc1ccc(O)c(OC)c1,?,-,-,-,16.9µM,-
OCc1cnc[nH]1,?,0,0,0,9.3µM,0
NC(=O)CSc1ncc(-c2ccc([N+](=O)[O-])cc2)[nH]1,0,-,0,0,0,0
Clc1ccc(-c2nc3ncccn3c2Nc2ccc3c(c2)OCO3)cc1,4.1µM,?,0,0,4.1µM,0
NC(N)=N/N=C/c1ccc2cccc(OCc3ccccc3)c2n1,?,0,0,0,?,12.6µM
S=C(NN=Cc1ccccn1)N(Cc1ccccn1)Cc1ccccn1,-,-,-,0,-,1.3µM
COC(=O)c1ccc(CN2C(=O)C(C)N(C(=O)c3c(F)cccc3F)c3ccccc32)cc1 (centres undefined),?,0,0,0,?,?
COc1ccc(N2CCN(CCNC(=O)c3ccc4nc5ccccc5c(=O)n4c3)CC2)cc1,?,0,0,0,0,0
SMILES,Pf growth 48h,NS1 inh,SARS PLP yeast,AMA1 RON2 block,Pf growth 96h,HCV inhibitor
CC(NC(=O)CCCn1cc([N+](=O)[O-])cn1)c1ccccc1 (centres undefined),0,-,0,0,0,0
O=C(Nc1ccc([N+](=O)[O-])cc1)C(Cc1ccccc1)N1C(=O)c2cccc3cccc(c23)C1=O (centres undefined),5.2µM,?,0,0,?,0
O=C1[C@@H]2Cc3c([nH]c4ccccc34)C(c3ccccc3)N2C(=O)CN1C1CC1 (some centres undefined),?,0,0,0,?,0
Cc1cc[n+](CC(=O)Nc2cc(C(F)(F)F)ccc2Cl)cc1,?,0,0,0,?,0
O=C(O)c1ccc(Cl)c(S(=O)(=O)Nc2ccc3cn[nH]c3c2)c1,0,-,0,0,0,0
COc1ccccc1N(Cc1ccccc1)S(=O)(=O)c1cccc(C(=O)Nc2ccc(C(C)=O)cc2)c1,?,0,0,0,3.7µM,0
CC(C)C(=O)Nc1ccc(-c2nc3ccccc3c(=O)o2)cc1,0,0,0,0,0,0
CC(O)CSc1nc2c(c(=O)[nH]c(=O)n2C)n1Cc1ccccc1Cl (centres undefined),0,0,0,0,0,0
N#CCC(=O)Nc1ccc(C(=O)OCC(=O)NC2CCCCCC2)cc1,?,-,0,0,?,0
CCN1CCN(CCCNC(=O)c2cc3c(=O)[nH]c4ccccc4c3s2)CC1,-,0,0[6.58 µM],0,10µM,?
O=S(=O)(NC1CCCC1)c1cc(F)ccc1F,?,0,0,0,?,0
C=CCN1C(=O)CSC1=Nc1ccc(O)cc1,0,0,0,0,-,0
COc1ccc(CNCc2c(O)c(Cl)cc3c(C)c(C)c(=O)oc23)c(OC)c1,?,0,0,0,?,0
O=C(CCc1nc(-c2ccccc2F)no1)NC1CCCCC1,0,0,0,0,-,0
CN1CCc2c(n(CC(O)CN3CCN(CCO)CC3)c3ccccc23)C1=O (centres undefined),0,-,0,0,0,0
COc1ccc(NC(=O)CSc2nc3sc4c(c3c(=O)n2-c2ccc(OC)cc2)CCN(C)C4)cc1,?,0,0,0,?,?
O=C(c1ccccc1-c1ncc[nH]1)N1CCc2c([nH]c3ccccc23)C1c1ccccn1 (centres undefined),12µM,0,0,?,0,0
O=C(NCC(c1cccnc1)N1CCN(c2ccc(F)cc2)CC1)c1ccco1 (centres undefined),0,0,0,0,0,?
CCCCN(Cc1ccco1)C(=O)C1CCCN(c2ncnc3c2nc2n3CCCCC2)C1 (centres undefined),9.28µM,0,0,0,0,?
COc1cc2c(cc1OC)CN(CC(=O)Nc1ccc(S(=O)(=O)N3CCCC3)cc1)CC2,0,0,0,0,13µM,0
CC(=O)Nc1ccc(NC(=O)c2cc(-c3ccc(C)c(C)c3O)n[nH]2)cc1,11.7µM,0,0,0,2.33µM,0
Cc1ccc(N2C(=O)C3CC(c4ccccc4)=C4C5C=CC(C6C(=O)N(c7ccc(C)cc7C)C(=O)C56)C4C3C2=O)c(C)c1 (centres undefined),2.08µM,?,0,0,-,?
CC1=C(C(=O)N(C)C)CC(CC(=O)NCCCCc2ccccc2)C(=O)N1Cc1ccc(F)cc1 (centres undefined),-,-,-,0,-,-
CC(C)=CCC[C@H](C)CC1Cc2[nH]c(=S)[nH]c(=O)c2C(c2ccc(Cl)cc2)O1 (some centres undefined),-,-,-,0,-,-
